Experimental data: PubChem BioAssay AID493011 (Sanford-Burnham Center for Chemical Genomics, 2011)
The whole screen tested about 330,000 compounds, of which about 1,400 (0.42%) were called active. This is one part of a sample in which actives are shown more often than they occur. A number with no mark means an inactive call.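 Rule for the calls: active = at least 40% inhibition at 20 µM here, with at most 30% in a related deaminase screen; inactive = the rest.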

Each compound was assayed against DNA dC->dU-editing enzyme APOBEC-3A (Homo sapiens) (UniProt P31941) (assay: APOBEC3A ssDNA deaminase inhibitors, primary screen, selectivity assay for APOBEC3G inhibitor project, biochemical, FAM/TAMRA oligo cleavage fluorescence (AID 493011;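 note: plate controls were A3A with DMSO for no effect and wells lacking A3A enzyme for full effect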)). Conditions: recombinant A3A, FAM/TAMRA ssDNA deamination fluorescence; at 20 µM; stronger effect = higher value.
Sequence of DNA dC->dU-editing enzyme APOBEC-3A (Homo sapiens) (P31941 whole entry, looked up): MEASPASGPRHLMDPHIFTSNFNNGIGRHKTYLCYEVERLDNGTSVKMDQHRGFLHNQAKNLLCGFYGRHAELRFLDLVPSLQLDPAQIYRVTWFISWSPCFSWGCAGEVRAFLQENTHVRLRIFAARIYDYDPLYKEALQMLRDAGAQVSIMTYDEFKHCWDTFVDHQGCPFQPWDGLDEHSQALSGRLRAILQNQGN

With `O=C1c2oc3ccccc3c(=O)c2C(c2cccc(O)c2)N1c1ccccn1` (stereo not drawn) the inhibition was 51.3% (active).
With `COc1ccc(Br)cc1CN(C)C(=O)C1CC(=O)N(C2CCCC2)C1` (stereo not drawn) the inhibition was 43.5% (active).
`C[N+]1(CC(O)COc2ccccc2)CCN(C(=O)c2ccc([N+](=O)[O-])cc2)CC1` (stereo not drawn) was tested, and the inhibition was 67.8% (active).
With `COCCCn1c(Cc2csc(Nc3cccc(Cl)c3)n2)nnc1SCC(=O)OC1CCCCC1` the inhibition was 50.4% (active).
With `COc1ccc(CCNC(=O)COC(=O)/C=C/c2cccs2)cc1OC` the inhibition was 48.9% (active).
In the case of `COc1cc(/C=N\Nc2ccc([N+](=O)[O-])cn2)ccc1OCC(=O)O`, the inhibition is reported as 71.8% (active).
For `COC(=O)C[n+]1cccc2ccccc21`, the inhibition was 67.3% (active).
For `O=C(CNC1CCCCC1)NCC1(c2ccccc2)CCCC1`, the inhibition was 56.4% (active).
With `C[N+]1(CCNC(=O)/C=N/O)CCCCC1` the inhibition was 54.1% (active).
For `Cc1snc(SCc2c(F)cccc2Cl)c1C#N`, the inhibition was 44.2% (active).
`CCN1C(=NCCc2cccnc2)N[C@@H](c2ccccc2)[C@H](C(=O)OC)[C@H]1C` was tested, and the inhibition was 68.2% (active).
`Cc1cc(/C=N/NC(=O)CC2(C)OCCO2)c(C)n1-c1ccc(Cl)c(Cl)c1` was tested, and the inhibition was 56.8% (active).

First: O=c1c2ccccc2c(-c2ccccc2)nn1-c1ccccn1
Second: O=C(Oc1ccc(-c2nc(-c3ccccn3)no2)cc1)c1ccccc1
The inhibition of the first is lower: 0.978% for the first, 2.42% for the second.

First: COCCN1C(=O)c2oc3c(C)cc(C)cc3c(=O)c2C1c1cccc(O)c1 (stereo not drawn)
Second: COc1ccc(CCNC(=O)c2cc3sccc3n2C)cc1OC
The inhibition of the first is lower: -3.14% for the first, 5.91% for the second.

First: O=C(NC(CC(=O)N1CCN(c2ccccc2)CC1)c1ccccc1)c1ccccc1Cl (stereo not drawn)
Second: COc1ccccc1NC(=O)COC(=O)c1ccccc1SCC(=O)N1CCCC1
The inhibition of the first is lower: -2.76% for the first, 1.2% for the second.

Going from `CN1C(C(=O)NCC2CC2)CC2Cn3c(nc4ccccc43)C21` (stereo not drawn) to `COCCCn1c(SCC(=O)NC2CCCC2)nnc1-c1ccccc1`, the inhibition rises from -2.77% to 0.169%.

First: CCCCn1c(N)c(N(CC(C)C)C(=O)C2CSC3(C)CCC(=O)N23)c(=O)[nH]c1=O (stereo not drawn)
Second: COc1ccccc1N1CCN(C(=O)CCS(=O)(=O)c2ccc3c(c2)NC(=O)C(C)S3)CC1 (stereo not drawn)
The inhibition of the first is higher: 7.64% for the first, 0.853% for the second.

First: CN(CC(=O)Nc1ccc(F)c(F)c1F)C(=O)C1CC(=O)N(C2CCCC2)C1 (stereo not drawn)
Second: CCOc1ccc(CNC(=O)C2CC(=O)N(C3CCCC3)C2)cc1OC (stereo not drawn)
The inhibition of the first is higher: 0.598% for the first, -5.29% for the second.

Compared with `Cc1ccc(NS(=O)(=O)c2ccc(C(C)C)cc2)cc1S(=O)(=O)N1CCOCC1`, `Cc1ccccc1-n1c(C)cc(/C=N/NC(=O)c2ccc(CN3CCOCC3)cc2)c1C` is lower in inhibition: 3.31% for the first, 0.38% for the second.

Going from `O=C(Cn1cnc2ccccc2c1=O)Nc1cccc(S(=O)(=O)N2CCCCC2)c1` to `O=C(COc1ccccc1)Nc1ccc(C(=O)N2CCCC2)cc1`, the inhibition falls from 2.51% to 0.542%.

Going from `CCOc1cc(C)c(S(=O)(=O)NCc2ccccn2)cc1C` to `CCOc1ccc(S(=O)(=O)Nc2ccncc2)c(C)c1C`, the inhibition rises from -6.13% to -0.833%.

Compared with `O=[N+]([O-])c1ccc(N2CCN(CC(O)COc3ccccc3)CC2)cc1` (stereo not drawn), `CCO[C@H]1OC(C(=O)N2CCN(Cc3ccccc3)CC2)=C[C@@H](c2cn(C(C)=O)c3ccccc23)[C@@H]1CCCO` is lower in inhibition: 0.14% for the first, -2.14% for the second.

Going from `CCN(CC(=O)NCc1cccs1)c1nnnn1-c1ccccc1` to `COc1ccc(/C=C/C(=O)OCC(=O)NCc2cccs2)cc1OC`, the inhibition rises from -3.14% to 2.47%.

Going from `CCCCNC(=O)N1CCCC(N(C)CCc2ccc(OC)c(OC)c2)C1` (stereo not drawn) to `COc1cc(C(=O)NCC2(c3ccccc3)CCCC2)ccc1OC(C)C`, the inhibition rises from -3.11% to 5.08%.

First: CCS(=O)(=O)c1ccc2c(c1)N(S(=O)(=O)c1ccccc1)CC(C(=O)O)O2 (stereo not drawn)
Second: CCN1C(=NCCc2cccnc2)N[C@@H](c2ccccc2)C(C(=O)OC)=C1C
The inhibition of the first is lower: 1.33% for the first, 67.6% for the second.

Compared with `CCOc1ccc(Nc2nc(Cc3nnc(SCC(=O)NC4CCCC4)n3C)cs2)cc1`, `CCOc1c(OC)cccc1C(=O)NCC1(c2ccccc2)CCCC1` is higher in inhibition: -3.45% for the first, -3.19% for the second.

First: Cc1cn(C2OC[C@@H](O)[C@@H]2CO)c(=O)[nH]c1=O (stereo partly drawn)
Second: CCN1C(=O)N[C@@H](c2ccccc2)[C@H](C(C)=O)[C@H]1C
The inhibition of the first is higher: -1.23% for the first, -2% for the second.

First: COCCn1c(SCC(=O)N2CCCCCC2)nc2c(c1=O)SCC2
Second: COc1c(C(=O)N2CCCC2)ccc2ccccc12
The inhibition of the first is lower: -5.21% for the first, 1.55% for the second.

Going from `CC(C)(C)C1CCC(C(=O)Nc2cccnc2)CC1` (stereo not drawn) to `O=C(NC1(C(F)(F)F)NC(=O)N(Cc2cccnc2)C1=O)c1ccccc1Cl` (stereo not drawn), the inhibition rises from -2.44% to 0.863%.

Going from `CCCc1ccc(OCc2ccc(C(=O)N/N=C/c3cccc([N+](=O)[O-])c3)o2)c(OC)c1` to `COc1cc(/C=N/NC(=O)Nc2ccccc2)ccc1OCCOc1ccccc1C`, the inhibition falls from 2.99% to -4.86%.

Compared with `O=C(C[n+]1cc(Br)cc2ccccc21)c1ccc(F)cc1`, `Cc1cccc(N2C(=O)N3[C@H](c4ccc(F)cc4)[C@@H]4C(=O)N(C5CCCCC5)C(=O)[C@@H]4[C@]3(Cc3ccccc3)C2=O)c1` is higher in inhibition: -1.32% for the first, 0.21% for the second.

First: O=[N+]([O-])c1cc(S(=O)(=O)N2CCCC2)ccc1NN=C1CCCC1
Second: O=C(CCC1CCCCC1)Nc1cc(C(F)(F)F)ccc1N1CCOCC1
The inhibition of the first is lower: -1.16% for the first, 1.06% for the second.

First: Cc1ccc(CSc2nsc(C)c2C#N)cc1
Second: Cc1cc(SCc2c(F)cccc2Cl)nc(=O)[nH]1
The inhibition of the first is lower: -2.03% for the first, 1.16% for the second.

Compared with `Cc1ccc(NC(=O)CN(C)C(=O)COC(=O)C(C)(C)Oc2ccc(Cl)cc2)cc1`, `Cc1cc(Cl)ccc1C(=O)C1CCCN(C(=O)c2nonc2C)C1` (stereo not drawn) is lower in inhibition: 1.01% for the first, -5.04% for the second.

First: CC1=C(C(N)=O)C(c2sccc2C)n2nnnc2N1 (stereo not drawn)
Second: Cc1cc(=O)cc(C)n1-c1ccc(Cl)c(Cl)c1
The inhibition of the first is lower: 0.148% for the first, 1.75% for the second.
